Measured values taken from PubChem BioAssay AID1259399 (Fisher Drug Discovery Resource Center, 2018).
In all, about 160,000 compounds went through this assay and about 240 (0.15%) were called active. Shown is part of a subset that was picked to be rich in actives. Unmarked numbers belong to inactive results. Rule as the data show it: active = inhibition above about 40%; inactive = the rest.

Each compound was assayed against Cyclic GMP-AMP synthase (Mus musculus) (UniProt Q8C6L5) (assay: inhibition of Mus musculus cGAS, primary biochemical chemiluminescence screen (AID 1259399;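 also: 0% = negative control wells and 100% = reference inhibitor with no enzyme activity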)). Settings: recombinant cGAS, Kinase-Glo ATP depletion luminescence; at 12.5 µM; active compounds read high.
Sequence of Cyclic GMP-AMP synthase (Mus musculus) (Q8C6L5 whole entry, looked up): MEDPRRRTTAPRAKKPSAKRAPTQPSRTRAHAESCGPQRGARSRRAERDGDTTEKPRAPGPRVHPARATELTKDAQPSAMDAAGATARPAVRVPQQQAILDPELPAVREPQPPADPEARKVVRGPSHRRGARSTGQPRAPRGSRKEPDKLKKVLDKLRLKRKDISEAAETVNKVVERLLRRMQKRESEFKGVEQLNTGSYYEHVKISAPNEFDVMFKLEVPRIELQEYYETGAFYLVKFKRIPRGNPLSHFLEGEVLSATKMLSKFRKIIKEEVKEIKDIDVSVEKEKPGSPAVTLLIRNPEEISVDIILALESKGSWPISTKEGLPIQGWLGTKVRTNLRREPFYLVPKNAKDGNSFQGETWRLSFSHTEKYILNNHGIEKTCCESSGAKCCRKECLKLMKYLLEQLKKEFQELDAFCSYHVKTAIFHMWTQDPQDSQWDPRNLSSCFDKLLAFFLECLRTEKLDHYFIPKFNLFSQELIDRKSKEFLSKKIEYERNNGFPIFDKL

| SMILES | inhibition |
| --- | --- |
| O=C1OC(c2ccc(Cl)cc2)=NC1=Cc1ccc(N2CCOCC2)s1 | -5.28% |
| CCOc1c(Br)cc(Br)cc1CNCC(=O)N1CCCC1 | -7% |
| Cc1ccc(S(=O)(=O)N(Cc2ccco2)Cc2nccn2Cc2ccc(C(F)(F)F)cc2)cc1 | -8.05% |
| O=C1c2ccccc2C(=O)N1CN(C(=O)C(F)(F)F)c1ccc(I)cc1 | -2.77% |
| Cc1ccc2nc(-c3ccc([N+](=O)[O-])cc3)nc(-c3ccccc3)c2c1 | -7.39% |
| CCCS(=O)(=O)N1CCN(c2ccc(C)nn2)CC1 | -8.23% |
| COc1ccc(C=C2SC(=S)NC2=O)cc1OC | 28% |
| Fc1ccc(CN2CCCn3cccc3C2c2ccoc2)cc1Cl (centres undefined) | 0.16% |
| CCc1nc2ccc(C(=O)N(C)Cc3ccccc3)cn2c1N(C)C(=O)c1cccc(OC)c1 | -0.76% |
| CCOC(=O)C1=C(O)/C(=C\c2cc(O)cc(O)c2)SC1=Nc1cccc(C(F)(F)F)c1 | -2.35% |
| CC(Nc1ccc([N+](=O)[O-])cc1S(=O)(=O)N1CCOCC1)c1ccc(F)cc1F (centres undefined) | -8.24% |
| CC(C)(C)c1cc(=O)n2[nH]cc(-c3ccccc3Cl)c2n1 | -1.72% |
| O=C(O)CN1C(=O)/C(=C\c2cccc(Cl)c2Cl)SC1=S | 6.94% |
| CC(=O)N(CCN(C)C)c1nc2cc3c(cc2s1)OCO3 | 1.62% |
| COc1ccccc1C(=O)N1CCC(n2c(=O)oc3ccc(Cl)cc32)CC1 | -5.6% |
| Cn1c(=O)n(Cc2ccc(Cl)cc2)c(=O)c2c1nc1oc(C(C)(C)C)cn12 | -8.53% |
| CC1C(=O)N(c2ccc3c(c2)OCO3)CCN1C(=O)c1ccccc1Cl (centres undefined) | 0.748% |
| Cc1ccc(OC2(C(=O)N(C)Cc3cc(C4CC4)n[nH]3)CCNCC2)cc1 | -3.33% |
| CNC(=O)CN(Cc1cccc(Br)c1)C1CC1 | -8.9% |
| CC1CCCC(NC(=O)c2cc(S(=O)(=O)N3CCCC3)c[nH]2)C1C (centres undefined) | -4.23% |
| CCc1ccc(-c2nn(-c3ccccc3)cc2C=NO)cc1 | -6.62% |

| SMILES | inhibition |
| --- | --- |
| Cc1ccc(C)c(Cn2ccnc2CN(CC(C)C)C(=O)c2cccc(F)c2)c1 | -11.5% |
| COc1ccc(C2NC(=O)N(C)C3=C2C(=O)N(Cc2ccc(F)cc2)C3)cc1 (centres undefined) | -4.51% |
| CC(C)OCCNC(=O)c1ccc(-c2cc(-c3ccccc3)n[nH]2)cc1 | -2.09% |
| COCCCN(CC(=O)N1CCc2sccc2C1COc1ccc(Cl)c(C)c1)C(=O)c1cccc(OC)c1 (centres undefined) | -4.66% |
| Cc1nnc(SCC(=O)Nc2cccc(Cl)c2)c2c1cnn2-c1ccc(F)cc1 | -13.2% |
| N#CC1C(=N)Oc2c(c(=O)oc3ccccc23)C12C(=O)Nc1ccc(Br)cc12 (centres undefined) | -4.42% |
| CC1=C(C(=O)OCC(C)C)C23C(=O)c4ccccc4C2(OC(=N)C3C#N)O1 (centres undefined) | -3.99% |
| CCCCn1c(SCc2nnc(C)o2)nc2sc(C)c(C)c2c1=O | -8.28% |
| COc1ccc(CCOc2nc(-c3ccc(OC)cc3)n(-c3ccc(NC(=O)Nc4ccccc4C)cc3)n2)cc1 | -6.37% |
| Cc1ccc(-c2nc3cc(C)ccn3c2NC(=O)CC(C)C)cc1 | -7.17% |
| CSc1cccc(NC(=O)NCCNc2cc(-n3ccnc3C)nc(C)n2)c1 | -12.2% |
| CC(=O)Nc1ccc(Nc2cc(N3CCCCC3)c3nonc3c2[N+](=O)[O-])cc1 | -7.72% |
| Cn1c(=O)[nH]c(=O)c2c1nc(N1CCN(Cc3ccccc3F)CC1)n2Cc1ccccc1 | -1.19% |
| COc1cc2c(cc1OC)C(CNC(=O)NC(C)(C)C)N(Cc1ccc(F)cc1)CC2 (centres undefined) | -7.88% |
| O=C(Cn1nnc(-c2ccccc2)n1)Nc1c(F)cccc1F | 4.62% |
| O=C(c1ccccc1)N1CCN2C[C@@H](c3ccccc3)[C@H](CO)[C@H]2C1 | -4.18% |
| COc1cccc(C(CN2CCN(C(=O)c3oc4ccccc4c3C)CC2)OCc2cccc(Cl)c2)c1 (centres undefined) | -3.76% |
| CCCCn1nnnc1CSc1nc(C)c(C)c(C)c1C#N | 0.584% |
| CCCCc1nc(N2CCN(C(=O)Cc3cccs3)CC2)c2c(C)nn(-c3ccc(F)cc3)c2n1 | -4.18% |
| COc1ccc(-c2cc(NC(=O)c3cc(F)cc(C(F)(F)F)c3)n(-c3ccc(C)cc3)n2)cc1 | -4.28% |
| Cc1csc2nc(CSc3ncn[nH]3)cc(=O)n12 | -4.64% |

| SMILES | inhibition |
| --- | --- |
| CSc1ccc(C(=O)N2CCCC(CO)(CCCc3ccccc3)C2)cc1 (centres undefined) | -6.85% |
| COC(=O)c1ccccc1NC(=O)N1CCc2ccccc2C1c1ccc(F)cc1 (centres undefined) | -8.08% |
| O=C1NC2(CCN(Cc3ccccc3[N+](=O)[O-])CC2)Nc2ccc(Br)cc21 | -4.81% |
| COCCN(CCOC)Cc1cc(=O)oc2cc(-c3ccccc3)c(O)cc12 | 2.45% |
| O=C(COc1ccc(Cl)cc1)Nc1c(-c2cccc(F)c2)nc2ccccn12 | -8.5% |
| O=C(N1CC[C@@H](O)C1)C1(c2cccc(Br)c2)CC1 | -0.654% |
| CCOC(=O)CN(C(=O)c1cc(C)oc1C)[C@H]1[C@H](OC)[C@@H]2O[C@H]1c1ccccc12 | -0.832% |
| O=C(COc1ccc(Cl)cc1)NCC1CCN(c2nc(Cc3ccc(F)cc3)ns2)CC1 | -5.03% |
| CC(C)(C)S(=O)(=O)c1ccc2nn(CC(=O)Nc3ccc(Cl)cc3)c(=O)n2n1 | -9.01% |
| CCN1C(=O)N(C2Cc3ccccc3C2)C(=O)C12CCN(Cc1cccc3ncccc13)CC2 | -16.7% |
| COc1ccc2[nH]c3c(c2c1)CCN(C(=O)COCc1ccccc1)C3COCc1ccccc1 (centres undefined) | -10.3% |
| COc1ccc(C(=O)N2CCCC3(CC2)CNC(=O)O3)cc1N1CCOCC1 (centres undefined) | -11.6% |
| CCn1c(=O)c(C(=O)NCC2CCCO2)nn(-c2ccccc2F)c1=O (centres undefined) | -8.2% |
| CCOCCCN(CC(=O)N(Cc1ccccc1)Cc1sccc1C)C(=O)c1cccc(Br)c1 | 1.83% |
| N#CC1C(=N)SC(=N)C(C#N)C1c1ccco1 (centres undefined) | 36.2% |
| CCCc1nnc2sc(CCc3c(C)n[nH]c3C)nn12 | -9.34% |
| CCCc1cc(C(=O)NC(CC)C2CCCO2)sc1C (centres undefined) | 3.24% |
| CCOc1ccccc1NC(=O)CC(=O)N1[C@H](C)CCC[C@@H]1C | -17.8% |
| N#CC1C(=N)SC(=N)C(C#N)C1c1cccc(O)c1 (centres undefined) | 57.5% (active) |
| O=C(CCC1CCN(C23CC4CC(CC(C4)C2)C3)CC1)Nc1ccccc1Cl | -11% |
| COc1cc(/C=C2/C(=O)N(c3ccc(Cl)c(Cl)c3)N=C2C)ccc1O | 27.3% |

| SMILES | inhibition |
| --- | --- |
| COc1ccccc1C1=NOC(CN(Cc2ccccc2Cl)C(=O)C2CCC2)C1 (centres undefined) | -4.91% |
| Cc1ccccc1N1CCn2c1nc1c2c(=O)n(CCN2CCOCC2)c(=O)n1C | -8.88% |
| CC1(C(=O)Nc2cccc3cccnc23)CCN1C(=O)Cc1ccccc1Cl (centres undefined) | -5.18% |
| COc1cccc(-c2cc(-c3ccc(C(=O)NCCc4ccc(OC)c(OC)c4)cc3)[nH]n2)c1 | -4.79% |
| CC(C)(C)S(=O)(=O)c1ccc(N2CCN(c3ccc(Cl)cc3)CC2)nn1 | -8.96% |
| COc1ccc(CCNC(=O)CCc2cc3c(n2-c2ccc(OC)cc2)-c2ccccc2CC3)cc1 | -9.29% |
| COc1ccc(C(NC(=O)C2CCN(CCCc3ccccc3)CC2)c2cccs2)cc1 (centres undefined) | -2.89% |
| CCCC(=O)Nc1ccc(NC(=O)c2cc(C(C)C)[nH]n2)cc1OC | -8.07% |
| O=C(Nc1cccc(-c2cccc(-c3ccc(F)cc3)n2)c1)c1c(F)c(F)c(F)c(F)c1F | -6.45% |
| COc1ccc(CC(=O)NNC(=O)c2cccn(Cc3ccc(F)cc3)c2=O)cc1 | -6.25% |
| COc1cccc(CNC(=O)Cn2c3ccc(F)cc3c3ncn(Cc4ccccc4)c(=O)c32)c1 | -6.62% |
| COc1ccc(C(C)=O)cc1COc1ccc(C#N)cc1 | -12.7% |
| Cc1nc(C2(NCc3csc(-c4ccoc4)n3)CCCC2)no1 | -13.3% |
| CCN1CCN(C(=O)c2ccc(CSc3nnc(-c4cccs4)n3CC)cc2)CC1 | -5.22% |
| Oc1c(Cl)cc(Cl)c2ccc(N/N=C\c3cccc(Oc4ccccc4)c3)nc12 | -3.37% |
| c1ccc(Oc2cccc(-c3ccc4nnc(-c5ccc6nccnc6c5)n4c3)c2)cc1 | -8.11% |
| O=C(c1ccccc1Br)N1CCc2nc(-c3ccccc3)nc(N3CCCCC3)c2C1 | -6.08% |
| CC(C)(C)c1cc2nc(C(=O)NCCc3ccccn3)cc(-c3ccccc3F)n2n1 | -5% |
| CCCS(=O)(=O)N1CCCC(C(=O)NC(C)CC)C1 (centres undefined) | -2.19% |
| CCc1cc2c(=O)c(-c3ccc4c(c3)OCO4)c(C)oc2cc1OC1OC(CO)C(O)C(O)C1O (centres undefined) | -6.86% |
| CCn1cc(-c2cc(NCc3ccccn3)nc3[nH]ccc23)c(C)n1 | -9.58% |
